This note sets out measurements from PubChem BioAssay (EPA / NIEHS).

Broadly, the AC50 is the concentration giving half of the maximal activity seen.

Experiment [1] has as its target human CYP4F12, CYP4F12 (gene 66002) (UniProt Q9HCS2). As to the kind of experiment: NVS_ADME_hCYP4F12: NovaScreen (NVS) CYP450-related Enzyme Activity (ADME) Assay for human CYP4F12 (AID 2283111). In short, it runs like this:
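Cell-free fluorescence assay of recombinant human CYP4F12 activity on a specific substrate, read 0.5 h after dosing. Primary screen in duplicate at 10 uM, then concentration series for actives; loss of signal fitted against acetonitrile negative control.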

The target in experiment [2] is human AMP-activated Protein Kinase, alpha 1 (AMPKa1), PRKAA1 (gene 5562) (UniProt Q13131). Put plainly: NVS_ENZ_hAMPKa1: NovaScreen (NVS) Enzymatic Assay for human AMP-activated Protein Kinase, alpha 1 (AMPKa1) (AID 2283130). Summed up:
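Recombinant human AMPKα1 activity was measured cell-free by fluorescent substrate conversion with electrophoretic mobility-shift separation, 1 h after dosing. Duplicate single-point screening was at 25 uM; actives (≥30% inhibition) were retested in concentration-response up to 50 uM.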

The target in experiment [3] is rat CYP1A2, Cyp1a2 (gene 24297) (UniProt P04799). As to the kind of experiment: NVS_ADME_rCYP1A2: NovaScreen (NVS) CYP450-related Enzyme Activity (ADME) Assay for rat CYP1A2 (AID 2283115). In short, it runs like this: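 Cell-free recombinant rat enzyme with fluorogenic substrate, read by fluorescence intensity 1 hour after dosing. Loss of signal versus acetonitrile negative control; primary screen at 10 uM in duplicate, actives followed in concentration series.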
Sequence of rat CYP1A2, Cyp1a2 (gene 24297) (P04799 whole entry, looked up): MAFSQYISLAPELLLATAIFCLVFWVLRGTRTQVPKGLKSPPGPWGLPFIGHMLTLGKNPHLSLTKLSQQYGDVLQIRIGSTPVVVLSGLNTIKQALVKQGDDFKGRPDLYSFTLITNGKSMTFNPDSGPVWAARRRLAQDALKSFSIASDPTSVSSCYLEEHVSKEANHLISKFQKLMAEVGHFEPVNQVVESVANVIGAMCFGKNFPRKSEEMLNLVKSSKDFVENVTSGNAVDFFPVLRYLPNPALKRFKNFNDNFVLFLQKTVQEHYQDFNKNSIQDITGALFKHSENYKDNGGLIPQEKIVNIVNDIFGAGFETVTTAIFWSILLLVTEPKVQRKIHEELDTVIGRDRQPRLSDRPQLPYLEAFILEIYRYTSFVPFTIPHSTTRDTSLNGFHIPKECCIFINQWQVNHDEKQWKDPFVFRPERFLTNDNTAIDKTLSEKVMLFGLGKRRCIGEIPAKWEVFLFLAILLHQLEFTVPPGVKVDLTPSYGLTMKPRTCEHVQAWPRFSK

In experiment [4] the test system is rat Monoamine Oxidase, MAO-A, Central (MAOAC), gene 29253. Put plainly: NVS_ENZ_rMAOAC: NovaScreen (NVS) Enzymatic Assay for rat Monoamine Oxidase, MAO-A, Central (MAOAC) (AID 2283243).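 Further: potency refers to inhibition seen as signal drop below DMSO baseline.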 In short, it runs like this: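 Inhibition of rat brain-derived MAO-A was read by scintillation counting after 1.5 h exposure. Compounds screened first at 25 uM in duplicate, then in dose series if active.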

The target in experiment [5] is human Acetylcholinesterase (AChE), ACHE (gene 43) (UniProt P22303). Put plainly: NVS_ENZ_hAChE: NovaScreen (NVS) Enzymatic Assay for human Acetylcholinesterase (AChE) (AID 2283129). In short, it runs like this: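 Cell-free colorimetric enzyme-activity assay; compounds read 0.33 hour after dosing, loss of signal vs DMSO baseline. Primary screen in duplicate at 25 uM single concentration, with active compounds retested in concentration series.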
Sequence of human Acetylcholinesterase (AChE), ACHE (gene 43) (P22303 whole entry, looked up): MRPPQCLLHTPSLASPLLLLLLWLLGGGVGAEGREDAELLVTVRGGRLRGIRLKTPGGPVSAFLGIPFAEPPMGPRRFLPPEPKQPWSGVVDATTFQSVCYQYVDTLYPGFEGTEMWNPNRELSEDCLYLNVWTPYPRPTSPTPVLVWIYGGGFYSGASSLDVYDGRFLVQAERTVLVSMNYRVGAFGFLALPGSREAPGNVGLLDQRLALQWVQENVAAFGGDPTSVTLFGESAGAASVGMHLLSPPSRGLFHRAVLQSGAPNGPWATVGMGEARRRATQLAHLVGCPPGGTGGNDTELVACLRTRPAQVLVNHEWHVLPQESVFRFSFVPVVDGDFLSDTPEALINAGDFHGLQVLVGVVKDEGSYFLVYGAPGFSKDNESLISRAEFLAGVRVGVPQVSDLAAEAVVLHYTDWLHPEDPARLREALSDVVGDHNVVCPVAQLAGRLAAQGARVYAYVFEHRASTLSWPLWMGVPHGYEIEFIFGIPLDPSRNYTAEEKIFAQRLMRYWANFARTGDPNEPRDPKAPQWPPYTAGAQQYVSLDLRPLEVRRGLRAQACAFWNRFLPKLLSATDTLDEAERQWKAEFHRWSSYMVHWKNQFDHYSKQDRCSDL

In experiment [6] the target is human IkappaB Kinase alpha (IKKa), CHUK (gene 1147) (UniProt O15111). As to the kind of experiment: NVS_ENZ_hIKKa: NovaScreen (NVS) Enzymatic Assay for human IkappaB Kinase alpha (IKKa) (AID 2283167). Summed up:
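Cell-free recombinant human IKKa with fluorescent substrate, product separated by electrophoretic mobility shift; read 1 hour after dosing. Primary screen duplicate at 25 uM, actives then concentration-response up to 50 uM; loss of signal relative to DMSO.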

For another experiment, the target named is PPP2CA (gene 5515) (UniProt P67775). As to the kind of experiment: NVS_ENZ_hPPP2CA: NovaScreen (NVS) Enzymatic Assay for human Protein Phosphatase 2 Aatalytic subunit Alpha (PPP2CA) (AID 2283199). In short, it runs like this:
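Recombinant human PPP2CA with fluorescent substrate; product separated from substrate by electrophoretic mobility shift, read 1.33 h after dosing. Duplicate single-point at 25 uM, then singleton concentration-response up to 50 uM; loss of signal versus DMSO.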

Experiment [7] has as its system rat Monoamine Oxidase, MAO-A, Peripheral (MAOAP), gene 29253. Put plainly: NVS_ENZ_rMAOAP: NovaScreen (NVS) Enzymatic Assay for rat Monoamine Oxidase, MAO-A, Peripheral (MAOAP) (AID 2283237). Summed up:
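Rat liver mitochondrial membranes served as the MAO-A source, with enzyme activity measured by radiometric scintillation counting 1.17 hours after dosing. Loss of signal was fitted against DMSO; primary screen used 25 uM in duplicate, follow-up used concentration series.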

Experiment [8] deals with bovine Gamma-Aminobutyric Acid Type A Receptor BDZ, alpha 1 site (GABARa1), GABRA1 (gene 780973) (UniProt P08219). Put plainly: NVS_LGIC_bGABARa1: NovaScreen (NVS) Ligand-Gated Ion Channel Assay for bovine Gamma-Aminobutyric Acid Type A Receptor BDZ, alpha 1 site (GABARa1) (AID 2283321). In short, it runs like this:
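Radioligand competition binding on bovine cortical membranes, 0.75 h, filter-based scintillation counting. Primary single concentration 25 uM in duplicate; actives rerun in concentration-response to 50 uM max. Loss of signal fitted versus DMSO.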

The target in experiment [9] is Protein deacetylase HDAC6 (Homo sapiens) (UniProt Q9UBN7). Put plainly: NVS_ENZ_hHDAC6: NovaScreen (NVS) Enzymatic Assay for human Histone Deacetylase 6 (HDAC6) (AID 2283164). Summed up: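 Recombinant human HDAC6 with fluorescent substrate, 1 h; product separated from substrate by electrophoretic mobility shift. Primary screen in duplicate at 25 uM; actives retested singly in concentration-response up to 50 uM, fitted relative to DMSO.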

Experiment [10] has as its target human Phosphatase and Tensin Homolog (PTEN), PTEN (gene 5728) (UniProt P60484). Put plainly: NVS_ENZ_hPTEN: NovaScreen (NVS) Enzymatic Assay for human Phosphatase and Tensin Homolog (PTEN) (AID 2283203). Summed up:
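Cell-free recombinant human PTEN with fluorescent substrate; product separated by electrophoretic mobility shift and read by fluorescence 1 h after dosing. Primary screen in duplicate at 25 uM, actives followed in concentration series versus DMSO.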

Experiment [11] concerns the target Norway rat Vesicular Monoamine Transporter (VMAT2), neurotransmitter transporter, Slc18a2 (gene 25549) (UniProt Q01827). As to the kind of experiment: NVS_TR_rVMAT2: NovaScreen (NVS) Transporter Assay for Norway rat Vesicular Monoamine Transporter (VMAT2), neurotransmitter transporter (AID 2283376).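 Further: actives lower the bound radioligand signal below the DMSO level.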 Summed up: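 Radioligand displacement binding on rat forebrain tissue preparation, filter-based scintillation read-out 1 hour after dosing. Primary screen in duplicate at 25 uM, then concentration series for actives; loss of signal versus DMSO.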

Experiment [12] deals with rat Monoamine Oxidase, MAO-B, Peripheral (MAOBP), Maob (gene 25750) (UniProt P19643). Put plainly: NVS_ENZ_rMAOBP: NovaScreen (NVS) Enzymatic Assay for rat Monoamine Oxidase, MAO-B, Peripheral (MAOBP) (AID 2283242).
Experiment [13] has as its target Cytochrome P450 2C18 (Homo sapiens) (UniProt P33260). Put plainly: NVS_ADME_hCYP2C18: NovaScreen (NVS) CYP450-related Enzyme Activity (ADME) Assay for human CYP2C18 (AID 2283103; active means hit-call score of the fitted dose curve at least 0.9, where 1 is the maximum; inactive means score below 0.9). In short, it runs like this:
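Cell-free recombinant human CYP2C18 with fluorogenic substrate; fluorescence intensity read 0.5 h after dosing. Single-point screen at 10 uM in duplicate, then concentration-response up to 20 uM; loss of signal fitted against acetonitrile baseline.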

The target of experiment [14] is human Protein Tyrosine Phosphatase Non-receptor Type 2 (PTPN2), PTPN2 (gene 5771) (UniProt P17706). As to the kind of experiment: NVS_ENZ_hPTPN2: NovaScreen (NVS) Enzymatic Assay for human Protein Tyrosine Phosphatase Non-receptor Type 2 (PTPN2) (AID 2283207). Summed up: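 Cell-free recombinant enzyme with fluorescent substrate, product separated by electrophoretic mobility shift; read 1 h after dosing. Primary screen single concentration (25 uM) in duplicate; actives followed in concentration series; loss of signal versus DMSO.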
Sequence of human Protein Tyrosine Phosphatase Non-receptor Type 2 (PTPN2), PTPN2 (gene 5771) (P17706 whole entry, looked up): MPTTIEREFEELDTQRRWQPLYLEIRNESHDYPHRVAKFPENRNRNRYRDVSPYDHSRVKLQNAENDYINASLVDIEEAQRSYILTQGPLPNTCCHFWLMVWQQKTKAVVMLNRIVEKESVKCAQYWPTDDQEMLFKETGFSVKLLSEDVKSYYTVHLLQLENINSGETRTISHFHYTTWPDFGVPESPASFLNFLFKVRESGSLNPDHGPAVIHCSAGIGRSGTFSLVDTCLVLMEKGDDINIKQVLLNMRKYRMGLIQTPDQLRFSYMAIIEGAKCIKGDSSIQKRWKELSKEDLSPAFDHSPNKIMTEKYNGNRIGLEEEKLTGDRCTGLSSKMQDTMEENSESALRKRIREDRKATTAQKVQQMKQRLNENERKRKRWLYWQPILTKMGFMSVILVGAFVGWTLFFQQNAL

The target of experiment [15] is human Epidermal Growth Factor Receptor (EGFR), EGFR (gene 1956) (UniProt P00533). As to the kind of experiment: NVS_ENZ_hEGFR: NovaScreen (NVS) Enzymatic Assay for human Epidermal Growth Factor Receptor (EGFR) (AID 2283151). In short, it runs like this:
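Cell-free kinase assay, fluorescence plus electrophoretic mobility shift separating substrate and product, read 1 hour after dosing; loss of signal vs DMSO. Duplicate screen at 25 uM, then concentration-response to 50 uM.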

Experiment [16] has as its target rat Monoamine Oxidase, MAO-B, Central (MAOBC), Maob (gene 25750) (UniProt P19643). Put plainly: NVS_ENZ_rMAOBC: NovaScreen (NVS) Enzymatic Assay for rat Monoamine Oxidase, MAO-B, Central (MAOBC) (AID 2283238). Summed up:
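MAO-B activity in rat brain tissue preparation, cell-free, measured radiometrically by scintillation counting 1.17 h after dosing. Screened in duplicate at 25 uM; actives then in concentration-response up to 50 uM. Loss of signal versus DMSO scored.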

Records with an inconclusive call do not appear. Active and inactive are the calls of the source. How the source made its calls, unless noted: active means hit-call score of the fitted dose curve at least 0.9, where 1 is the maximum; inconclusive means response in the unintended direction; inactive means score below 0.9.

Sequence of human AMP-activated Protein Kinase, alpha 1 (AMPKa1), PRKAA1 (gene 5562) (Q13131 whole entry, looked up): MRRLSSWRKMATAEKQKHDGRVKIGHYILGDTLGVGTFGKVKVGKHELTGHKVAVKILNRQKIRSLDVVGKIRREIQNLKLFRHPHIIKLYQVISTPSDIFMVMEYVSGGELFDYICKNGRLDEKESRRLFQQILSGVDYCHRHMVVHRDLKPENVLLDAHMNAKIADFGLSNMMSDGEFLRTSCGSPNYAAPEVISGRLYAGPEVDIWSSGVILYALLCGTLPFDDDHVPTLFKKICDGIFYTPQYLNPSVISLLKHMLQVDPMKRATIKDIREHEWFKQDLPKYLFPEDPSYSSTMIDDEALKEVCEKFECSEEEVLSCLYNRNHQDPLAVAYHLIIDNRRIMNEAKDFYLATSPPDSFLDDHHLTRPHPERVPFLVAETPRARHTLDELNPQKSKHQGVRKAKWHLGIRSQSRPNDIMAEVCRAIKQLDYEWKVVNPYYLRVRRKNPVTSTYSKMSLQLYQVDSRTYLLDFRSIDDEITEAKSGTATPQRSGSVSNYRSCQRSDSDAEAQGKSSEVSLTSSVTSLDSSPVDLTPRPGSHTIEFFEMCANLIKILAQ
Sequence of human CYP4F12, CYP4F12 (gene 66002) (Q9HCS2 whole entry, looked up): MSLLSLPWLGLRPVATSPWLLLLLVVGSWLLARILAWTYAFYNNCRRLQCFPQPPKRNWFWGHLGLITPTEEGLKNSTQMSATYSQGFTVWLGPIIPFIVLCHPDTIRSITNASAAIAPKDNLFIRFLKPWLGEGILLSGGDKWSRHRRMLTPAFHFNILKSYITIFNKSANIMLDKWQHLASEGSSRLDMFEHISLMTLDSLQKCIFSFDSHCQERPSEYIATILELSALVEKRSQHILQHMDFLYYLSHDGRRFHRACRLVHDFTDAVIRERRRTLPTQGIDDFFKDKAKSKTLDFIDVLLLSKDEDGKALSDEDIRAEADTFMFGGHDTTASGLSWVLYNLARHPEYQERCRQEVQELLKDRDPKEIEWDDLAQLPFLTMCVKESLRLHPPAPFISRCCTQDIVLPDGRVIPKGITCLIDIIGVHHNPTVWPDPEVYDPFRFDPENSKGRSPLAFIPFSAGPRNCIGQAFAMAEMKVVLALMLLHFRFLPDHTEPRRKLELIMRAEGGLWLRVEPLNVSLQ
Sequence of Norway rat Vesicular Monoamine Transporter (VMAT2), neurotransmitter transporter, Slc18a2 (gene 25549) (Q01827 whole entry, looked up): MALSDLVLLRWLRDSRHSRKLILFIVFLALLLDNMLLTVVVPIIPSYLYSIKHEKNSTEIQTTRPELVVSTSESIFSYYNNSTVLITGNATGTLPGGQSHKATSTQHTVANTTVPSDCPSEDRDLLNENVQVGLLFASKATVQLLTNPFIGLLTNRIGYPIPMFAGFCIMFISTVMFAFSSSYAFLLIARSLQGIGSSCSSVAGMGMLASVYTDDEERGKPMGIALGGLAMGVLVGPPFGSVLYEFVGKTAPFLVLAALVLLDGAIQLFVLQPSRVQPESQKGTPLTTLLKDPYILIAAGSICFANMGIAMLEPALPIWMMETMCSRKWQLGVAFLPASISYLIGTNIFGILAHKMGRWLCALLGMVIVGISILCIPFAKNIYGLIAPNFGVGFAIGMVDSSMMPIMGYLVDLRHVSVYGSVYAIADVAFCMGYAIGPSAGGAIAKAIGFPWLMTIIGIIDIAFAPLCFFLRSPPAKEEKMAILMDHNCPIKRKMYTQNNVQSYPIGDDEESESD
Sequence of human IkappaB Kinase alpha (IKKa), CHUK (gene 1147) (O15111 whole entry, looked up): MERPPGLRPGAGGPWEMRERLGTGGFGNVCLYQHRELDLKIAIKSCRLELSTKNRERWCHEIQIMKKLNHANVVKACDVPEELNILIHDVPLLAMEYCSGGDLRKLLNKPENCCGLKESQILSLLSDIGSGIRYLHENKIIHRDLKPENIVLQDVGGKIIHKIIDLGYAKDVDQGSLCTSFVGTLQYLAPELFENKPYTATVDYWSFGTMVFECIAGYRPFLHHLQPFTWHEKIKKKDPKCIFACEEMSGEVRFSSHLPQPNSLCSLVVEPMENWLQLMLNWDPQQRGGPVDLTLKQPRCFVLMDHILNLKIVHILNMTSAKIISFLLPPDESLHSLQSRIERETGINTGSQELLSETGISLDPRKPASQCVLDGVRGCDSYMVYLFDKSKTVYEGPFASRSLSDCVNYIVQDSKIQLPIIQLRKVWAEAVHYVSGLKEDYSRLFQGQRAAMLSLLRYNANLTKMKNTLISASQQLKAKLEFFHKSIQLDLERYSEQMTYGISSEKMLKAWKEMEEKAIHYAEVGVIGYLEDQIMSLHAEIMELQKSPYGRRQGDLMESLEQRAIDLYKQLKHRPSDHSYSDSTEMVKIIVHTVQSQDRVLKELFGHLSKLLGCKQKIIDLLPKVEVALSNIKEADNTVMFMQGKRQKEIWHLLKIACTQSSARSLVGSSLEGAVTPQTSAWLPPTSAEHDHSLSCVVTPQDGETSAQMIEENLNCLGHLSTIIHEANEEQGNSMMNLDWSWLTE
Sequence of human Phosphatase and Tensin Homolog (PTEN), PTEN (gene 5728) (P60484 whole entry, looked up): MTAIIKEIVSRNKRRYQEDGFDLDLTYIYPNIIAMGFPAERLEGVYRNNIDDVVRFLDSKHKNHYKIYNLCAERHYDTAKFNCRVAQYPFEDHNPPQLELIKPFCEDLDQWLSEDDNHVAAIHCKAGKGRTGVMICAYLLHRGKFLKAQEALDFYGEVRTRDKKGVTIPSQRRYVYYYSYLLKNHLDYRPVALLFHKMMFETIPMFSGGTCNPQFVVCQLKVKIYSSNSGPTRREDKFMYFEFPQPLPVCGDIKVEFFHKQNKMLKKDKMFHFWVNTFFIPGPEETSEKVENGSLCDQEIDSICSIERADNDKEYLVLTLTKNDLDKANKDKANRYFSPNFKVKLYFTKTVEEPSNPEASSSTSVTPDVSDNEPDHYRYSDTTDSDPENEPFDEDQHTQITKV
Sequence of PPP2CA (gene 5515) (P67775 whole entry, looked up): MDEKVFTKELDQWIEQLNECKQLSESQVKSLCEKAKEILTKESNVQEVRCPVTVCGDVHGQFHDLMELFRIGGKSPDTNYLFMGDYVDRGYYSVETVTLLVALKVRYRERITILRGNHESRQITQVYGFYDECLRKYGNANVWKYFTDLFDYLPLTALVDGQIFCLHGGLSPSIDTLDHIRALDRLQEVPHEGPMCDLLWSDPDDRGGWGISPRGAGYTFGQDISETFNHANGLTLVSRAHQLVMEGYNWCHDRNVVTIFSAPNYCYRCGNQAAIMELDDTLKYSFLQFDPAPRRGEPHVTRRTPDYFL

As to `CCOC(N)=O`, the outcome in experiment [1] and in experiment [2] was inactive.

Consider `O=S1(=O)CC(Cl)(Cl)C(Cl)(Cl)C1`, for which the result in [3] and in experiment [4] was inactive.

As to `CNC(=O)[C@H]1O[C@@H](n2cnc3c(NCc4cc(Cl)ccc4OCc4cc(C)no4)ncnc32)[C@H](O)[C@@H]1N`, the molecule was called inactive in experiment [1] and in experiment [2].

Regarding `CCN(CC)CCNc1ccc(CNC=O)c2sc3ccc(OC)cc3c(=O)c12`, the AC50 is 1.41 µM (active) in experiment [1], 13.9 µM (active) in experiment [5], 9.35 µM (active) in experiment [7] and 25 µM (active) in experiment [4]. Further, the call (in [2]; in experiment [6]; with PPP2CA (gene 5515); in [8]) was inactive.

In the case of `CC(C)NCC(O)c1ccc(O)c(O)c1` (centres undefined), the AC50 in experiment [1] was 2.13 µM (active).

As for `CCc1ccc(O)c(C(C)(C)C)c1`, the result in experiment [1] and in experiment [9] was inactive.

For `NC(=S)NNC(N)=S`, the molecule was called inactive in [3].

`CCN(CC)c1ccc2c(C)cc(=O)oc2c1`: the results for the AC50 in experiment [3] and in experiment [4] were 8.15 µM (active) and 8.36 µM (active), respectively.

With `O=C1OC2(c3cc(Br)c(O)c(Br)c3Oc3c2cc(Br)c(O)c3Br)c2c(Cl)c(Cl)c(Cl)c(Cl)c21`, the call in [3] was inactive. Besides, the AC50 in [10] was 0.851 µM (active).

As to `Cc1ccccc1Cl`, the AC50 in experiment [1] was 7.95 µM (active). The outcome in experiment [11] was inactive.

As to `COc1cccc([C@H](O)C2CCN(CCc3ccc(F)cc3)CC2)c1OC`, the AC50 in [1] is 0.441 µM (active); in experiment [12], 12.5 µM (active).

As for `CCOC(=O)NCCOc1ccc(Oc2ccccc2)cc1`, the AC50 in [13] was 4.5 µM (active). Also, in [14], the outcome was inactive.

Take `Nc1ccc2c(c1)C(=O)c1ccccc1C2=O`: the result in experiment [5], in [15], in experiment [16] and in [11] was inactive. For the same molecule, the AC50 in [7] was 6.14 µM (active); in [4], 3.68 µM (active).
